In the library only some 3.6% were active in any assay of this set; here they are far more common.
Pf apPOL block = Pf-apPOL DNA polymerase inhibition; Recombinant Pf-apPOL, molecular beacon fluorescence, 1.5 h; inhibition, % at 10 µM; actives 0.25% (n = 210,000)
mHTT CaM bind = disrupts binding of mutant huntingtin to calmodulin; actives 3.6% (n = 190,000); AlphaScreen His-mHTT/GST-CaM binding, luminescence; inhibition, % at 15 µM; AID 1671202;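 note: 0% = both proteins with DMSO and 100% = one protein alone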
* hit, by the source's call; i = inactive; · = not tested or not shown; + = active, no number. Cut-off read from the data, not from the text of the source: active = inhibition above about 50%; inactive = the rest.

SMILES | Pf apPOL block | mHTT CaM bind
Cc1cc(C(=O)Nc2cccc(OC(C)C)c2)c(C)o1 | -5 | 51*
COC(=O)c1sccc1S(=O)(=O)Nc1ccc(N2CCN(C)CC2)cc1 | -1 | ·
Cc1[nH]c2ccccc2c1SCCNC(=O)c1ccccc1F | -1 | 99*
Oc1ccc(Oc2ncc(Cl)cc2Cl)cc1 | · | -3
Cc1ccccc1CNC(=O)C1CCCN(C(=O)c2ccccc2F)C1 (configuration not stated) | -2 | 22
NC(=O)c1nc(-c2ccccc2)nc2c1OCCO2 | 2 | 26
CCC(=O)N1CCc2cc(Br)cc(S(=O)(=O)NC3CCCCC3)c21 | -2 | 4
COc1ccccc1-n1nc(C(=O)Nc2cc(OC)c(OC)c(OC)c2)c2ccccc2c1=O | -1 | 33
CC1CCCN(C(=O)COc2ccc(Cl)cc2)C1 (configuration not stated) | -5 | -9
O=C(Nc1c2c(nn1-c1ccc([N+](=O)[O-])cc1)CSC2)c1ccc(F)cc1 | 58* | 34
COc1ccc(Br)cc1C1C(C(=O)Nc2ccc(Cl)cc2)=C(C)Nc2ncnn21 (configuration not stated) | -3 | 60*
N#CCC(N)=Nc1sc2c(c1C#N)CCCC2 | 6 | 67*
COc1ccc(-c2cn3c(C)c(C(=O)Nc4ccc(C(C)=O)cc4)sc3n2)cc1 | 4 | 12
COc1ccc(C(=O)Nc2cccc([N+](=O)[O-])c2)cc1I | -4 | -2
Cc1cc(N2CCN(C)CC2)nc2ccc(NC(=O)/C=C/c3cccnc3)cc12 | -6 | 5
Cc1c(C(=O)N2CCN(C)CC2)c(C2CC2)nn1-c1ccc(Cl)c(Cl)c1 | -3 | 56*
Cn1c(=O)c2c(ncn2CC(=O)N/N=C/c2ccco2)n(C)c1=O | · | i
CN(C)Cc1c(O)ccc2c1OC(=Cc1ccc(C(C)(C)C)cc1)C2=O | -15 | -2
Cc1cc(C)n(C(=O)c2ccc(Cl)cc2[N+](=O)[O-])n1 | 3 | 19
CC1=C(C(=O)Nc2ccc(C)cc2)C2(CCC(C)CC2)OC1=O (configuration not stated) | 0 | 7
O=[N+]([O-])c1ccc(-c2nnnn2-c2ccccn2)cc1 | -2 | 2
COc1ccccc1N1CCN(c2ccc([N+](=O)[O-])c3cccnc23)CC1 | 1 | 4
COc1cccc(CNC(=O)c2cn3cc(Cl)ccc3n2)c1 | -3 | 1
COc1cc(N2CN=c3s/c(=C\c4ccccc4)c(=O)n3C2)cc(OC)c1OC | -8 | 35
COc1cccc(-c2cc(C3CCN(S(=O)(=O)c4ccccc4)CC3)[nH]n2)c1 | -3 | 6
SMILES | Pf apPOL block | mHTT CaM bind
Oc1cccc(Nc2nc(-c3ccccc3)cs2)c1 | -2 | 33
O=S1(=O)N=C(N/N=C/c2cc(Cl)ccc2O)c2ccccc21 | · | +
Cc1ccc(/C=C2\CS/C(=C\c3ccc(C)o3)C2=O)o1 | 3 | 100*
CCCCC[C@H](C)N1C[C@H](COCc2ccccc2)Oc2cc(N3CC[C@@H](N(C)C)C3)ccc2S1(=O)=O | -33 | 100*
CCOc1ccc(N=C2C(=O)Nc3ccccc32)cc1 | -2 | 35
CC(C)(C1=CC(=O)c2ccccc2C1=O)C1OCC2(CO1)CC1C=CC2C1 (configuration not stated) | · | 53*
O=C(CC1CCNCC1)N1CCC(c2nc(-c3ccccc3)n[nH]2)CC1 | 9 | 17
CCOc1ccc2sc(C=NCc3ccc(OC)cc3)c(O)c2c1 | 0 | 55*
COc1ccc(-c2c(C)c3cc(F)ccc3oc2=O)cc1OC | -22 | -3
CN1c2cc(C(=O)N3CCN(c4cccc(Cl)c4)CC3)ccc2C(=O)N2CCCCC21 (configuration not stated) | 3 | 97*
Cc1cccc(-c2nc3n(n2)C(c2ccccc2)C2=C(CCCC2=O)N3)c1 (configuration not stated) | 1 | -12
O=C(Nc1nnc(SCc2ccc(Cl)cc2)s1)c1ccccc1F | 0 | 2
Clc1ccc2c(c1)C1CC(c3cccnc3)=NN1C1(CCCCC1)O2 (configuration not stated) | -23 | 51*
CCNC(=O)C1=CCN(C(=O)c2cccc(C)c2)CC1 | 2 | -2
Cn1cc(CN2CCC(C(=O)NCCCc3ccccc3)CC2)c2cc(Cl)ccc21 | 7 | 26
CN(CCOC(=O)Nc1ccc(Cl)cc1)c1ncc(C(F)(F)F)cc1Cl | -4 | ·
CC(CCC(=O)N=Nc1c(O)[nH]c2c(Cl)cc(Cl)cc12)C1CCC2C3C(O)CC4CC(O)CCC4(C)C3CCC12C (configuration not stated) | 0 | 67*
COCCNC(=O)N1CCc2[nH]nc(-c3ccccc3)c2C1 | -3 | -4
CC(C)c1ccc(S(=O)(=O)N=C2C=CC(=O)c3ccccc32)cc1 | 11 | 67*
O=C(Nc1ccc(Cl)c(-c2nc3ccccc3[nH]2)c1)c1ccccc1[N+](=O)[O-] | 3 | 18
COc1ccccc1/C=C/c1nc(O)c([N+](=O)[O-])c(=O)[nH]1 | -2 | 50
CC(=O)Nc1ccc(S(=O)(=O)Nc2ccc(S(=O)(=O)Nc3ccccc3)cc2)cc1 | 4 | 4
O=C(O)CN1C(=O)C(=O)C(=C(O)c2ccc(Cl)cc2)C1c1ccccc1[N+](=O)[O-] (configuration not stated) | -6 | 6
Cc1cccc(NC(=O)Cn2ccc3c(=O)[nH]ccc32)c1C | 54* | 13
Cc1cccn2c(=O)c3cc(C(=O)NCc4ccccc4)c(=N)n(CCc4ccccc4)c3nc12 | 9 | 0
SMILES | Pf apPOL block | mHTT CaM bind
COc1cccc(CNc2cccc3cccnc23)c1O | -5 | 54*
O=C1C(=O)N(C(c2ccccc2)c2ccc(Cl)cc2)c2ccccc21 (configuration not stated) | -2 | 93*
O=C(Nc1nc(CCC(=O)N2CCn3c2nc2ccccc23)cs1)c1ccc(F)cc1 | -4 | 4
CCn1ccc(C(=O)N2CCCC2c2nc(-c3cccc(C(F)(F)F)c3)no2)n1 (configuration not stated) | 7 | 88*
Cc1ccc(S(=O)(=O)N2CCC(=O)N([C@H](COCc3ccc(C(F)(F)F)cc3)Cc3ccccc3)CC2)cc1 | 1 | 19
O=C(c1cccc(OCC2CCCN(C(=O)c3ccccc3F)C2)c1)N1CCCC1 (configuration not stated) | -6 | -2
COc1cc(/C=C2\Sc3ccccc3C2=O)cc(I)c1O | -3 | 74*
CCCn1c(NC(=O)c2ccco2)nc2ccccc21 | -4 | 31
COC(=O)c1ccccc1S(=O)(=O)N1CCC(c2noc(-c3ccc(C)cc3)n2)CC1 | -3 | -16
COc1ccc(Nc2nc(N3CCNCC3)nc3ccccc23)c(OC)c1 | -1 | 8
COc1ccc(C(=O)N2CCc3c(c(C(=O)NCc4ccc5c(c4)OCO5)nn3C)C2)cc1 | -7 | 47
CCC(C)NC(=O)c1csc(-c2ccncc2)n1 (configuration not stated) | 0 | -5
